Assay [1] in a line: TOX21_p53_BLA_p2_viability: Viability Assessment in the Tox21 HCT-116 p53 Agonism Beta-lactamase Assay, Phase 2 (AID 2283591).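 Further: compound exposure lasted 16 h at 37 °C; actives lower the ATP signal meaning cytotoxicity.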 The essentials: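 HCT-116 p53-bla cells (4000/well) rested 5 h at 37C, then received compounds in DMSO (217-fold dilution) for 16 h at 37C, 5% CO2. After the CCF4 read, CellTiter-Glo was added; ATP luminescence was read after 30 min at room temperature.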

Assay [2] deals with Cellular tumor antigen p53 (Homo sapiens) (UniProt P04637). The experiment in a line: TOX21_p53_BLA_p2_ratio: Tox21 HCT-116 p53 Agonism Beta-lactamase Assay, Ratio, Phase 2 (AID 2283592). The essentials: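 Read-out is the blue/green (460/530 nm, 405 nm excitation) ratio after 2 h CCF4-AM loading, fitted as gain versus DMSO. Compounds, pinned at 217-fold dilution from DMSO stocks, stayed 16 h on HCT-116 beta-lactamase reporter cells seeded 5 h earlier.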
Chain of Cellular tumor antigen p53 (Homo sapiens) (P04637 whole entry, looked up): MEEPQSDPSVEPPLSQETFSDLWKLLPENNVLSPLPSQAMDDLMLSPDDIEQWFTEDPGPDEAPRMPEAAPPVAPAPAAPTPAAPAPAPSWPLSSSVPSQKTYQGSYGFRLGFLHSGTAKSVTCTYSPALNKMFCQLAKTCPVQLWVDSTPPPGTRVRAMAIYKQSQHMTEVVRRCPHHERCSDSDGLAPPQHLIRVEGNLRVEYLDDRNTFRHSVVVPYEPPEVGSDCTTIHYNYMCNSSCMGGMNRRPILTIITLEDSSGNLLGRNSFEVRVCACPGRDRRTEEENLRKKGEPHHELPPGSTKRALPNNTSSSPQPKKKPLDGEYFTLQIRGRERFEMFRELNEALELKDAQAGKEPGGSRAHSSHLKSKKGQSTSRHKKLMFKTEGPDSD

Assay [3] can be described thus: TOX21_p53_BLA_p3_viability: Viability Assessment in the Tox21 HCT-116 p53 Agonism Beta-lactamase Assay, Phase 3 (AID 2283593).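 Further: cells exposed to compound for 16 h before reading.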 The essentials: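 HCT-116 cells (4000/well) rested 5 h at 37C, then got DMSO compounds by pin tool (217-fold dilution) for 16 h at 37C, 5% CO2. After the bla read, CellTiter-Glo was added and luminescence read at 30 min, room temperature.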

Assay [4] is described as follows: TOX21_p53_BLA_p4_viability: Viability Assessment in the Tox21 HCT-116 p53 Agonism Beta-lactamase Assay, Phase 4 (AID 2283597).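 Further: hits lower the luminescence signal meaning cytotoxicity.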 The essentials: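 Cytotoxicity as reduced cellular ATP (CellTiter-Glo luminescence, 30 min room temperature), measured in the same wells following the CCF4 FRET p53 reading. Human HCT-116 cells received compounds in DMSO (217-fold dilution) for 16 h.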

Assay [5] has as its target Cellular tumor antigen p53 (Homo sapiens) (UniProt P04637). The experiment in a line: TOX21_p53_BLA_p5_ratio: Tox21 HCT-116 p53 Agonism Beta-lactamase Assay, Ratio, Phase 5 (AID 2283599). The essentials: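 HCT-116 cells carrying a p53-inducible beta-lactamase reporter were seeded at 4000 cells/well and dosed after 5 h with compound in DMSO (217-fold dilution). After 16 h at 37C, CCF4-AM substrate was added for 2 h, and the 460/530 nm emission ratio was scored as gain-of-signal versus DMSO.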

Assay [6] in a line: TOX21_p53_BLA_p5_viability: Viability Assessment in the Tox21 HCT-116 p53 Agonism Beta-lactamase Assay, Phase 5 (AID 2283600). The essentials: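 Viability came from CellTiter-Glo ATP luminescence, read after 30 min at room temperature. Before this, HCT-116 p53-bla cells (4000/well) had 16 hours of compound exposure at 37C, with DMSO stocks diluted 217-fold on transfer.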
The target in assay [7] is Cellular tumor antigen p53 (Homo sapiens) (UniProt P04637). The experiment in a line: TOX21_p53_BLA_p4_ratio: Tox21 HCT-116 p53 Agonism Beta-lactamase Assay, Ratio, Phase 4 (AID 2283601). The essentials: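 HCT116 cells carrying an inducible beta-lactamase reporter were plated at 4000 cells/well, rested 5 h, then exposed to compounds in DMSO (217-fold dilution) for 16 h at 37C. CCF4-AM substrate was loaded 2 h at room temperature; 460/530 nm emission ratio scored gain-of-signal versus DMSO.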

Assay [8] concerns the target Thyroid hormone receptor alpha (Rattus norvegicus) + Thyroid hormone receptor beta (Rattus norvegicus) (UniProt P18113+P63059). Nature of the assay: TOX21_TR_LUC_GH3_Antagonist_Followup: Tox21 GH3 Thyroid Hormone Receptor Antagonism Luciferase Follow-Up Assay (AID 2283942). The essentials: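 In a GH3 luciferase reporter line, test chemicals spanning 92 uM to 5nM final are co-incubated 24 h with 1.0 nM T3. Activity is expressed as relative luminescence units and analysed relative to DMSO.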

A further assay has as its target THRA (gene 7067) (UniProt P10827). Nature of the assay: TOX21_TRA_COA_Antagonist_Followup_ratio: Tox21 Thyroid Hormone Receptor alpha Antagonism through Coactivator Recruitment Follow-Up Assay, Ratio (AID 2283953). The essentials: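 GST-TRα LBD 2.5 nM, BSA 0.10%, + cpd; then FITC-SRC-2 peptide 200 nM + Tb-anti-GST Ab 2 nM. TR-FRET ratio 520/495 nm. Norm: DMSO = 0%, T3 = 100%.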

The target in a further assay is THRB (gene 7068) (UniProt P10828). The experiment in a line: TOX21_TRB_BLA_Antagonist_Followup_ratio: Tox21 Thyroid Hormone Receptor beta Antagonism Beta-lactamase (BLA) Follow-Up Assay, Ratio (AID 2283958). The essentials: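 Cells were plated and allowed to attach for 5 h, then dosed with compounds in DMSO at 11 concentrations for 18 h at 37C. Beta-lactamase reporter activity was measured via CCF4-AM FRET as the 460:530 nm ratio.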
Chain of THRB (gene 7068) (P10828 whole entry, looked up): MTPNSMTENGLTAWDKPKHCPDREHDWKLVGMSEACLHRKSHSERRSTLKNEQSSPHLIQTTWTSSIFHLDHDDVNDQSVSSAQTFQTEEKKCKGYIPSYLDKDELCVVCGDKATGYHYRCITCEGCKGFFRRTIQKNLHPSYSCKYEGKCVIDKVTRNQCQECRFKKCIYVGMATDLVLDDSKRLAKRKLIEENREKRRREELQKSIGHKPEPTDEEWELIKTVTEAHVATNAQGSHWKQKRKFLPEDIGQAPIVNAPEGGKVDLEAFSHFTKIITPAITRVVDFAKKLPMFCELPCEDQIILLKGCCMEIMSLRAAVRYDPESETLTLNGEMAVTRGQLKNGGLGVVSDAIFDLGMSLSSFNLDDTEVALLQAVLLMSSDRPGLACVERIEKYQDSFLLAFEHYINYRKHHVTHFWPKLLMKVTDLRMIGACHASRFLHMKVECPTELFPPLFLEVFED

A short description of assay [9]: TOX21_TRB_BLA_Antagonist_Followup_viability: Viability Assessment in the Tox21 Thyroid Hormone Receptor beta Antagonism Beta-lactamase (BLA) Follow-Up Assay (AID 2283961). The essentials:
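ATP-based CellTiter-Glo luminescence (30 min, room temperature) run in the same wells as the TRβ-bla readout. Cells: GeneBLAzer HEK293T expressing GAL4-TRβ LBD, exposed 18 h at 37C to compounds at 11 concentrations in triplicate, stripped-serum medium.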

Assay [10] can be described thus: TOX21_TR_RXR_BLA_Antagonist_Followup_viability: Viability Assessment in the Tox21 Thyroid Hormone Receptor beta Retinoid X Receptor alpha (RXRa) Antagonism Beta-lactamase (BLA) Follow-Up Assay (AID 2283979). The essentials:
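RXRa-UAS-bla HEK293T cells seeded 2,500/well in phenol red-free DMEM with 2% charcoal-stripped FBS, attached 5 h, then exposed to compounds at 11 concentrations in triplicate for 16 h at 37C/5% CO2. Viability read by CellTiter-Glo ATP luminescence; bidirectional fit versus DMSO.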

Results filed as inconclusive are left out. The source made the active and inactive calls. How the source made its calls: active means hit-call score of the fitted dose curve at least 0.9, where 1 is the maximum; inconclusive means response in the unintended direction; inactive means score below 0.9.

Chain of THRA (gene 7067) (P10827 whole entry, looked up, the tested form may be a part): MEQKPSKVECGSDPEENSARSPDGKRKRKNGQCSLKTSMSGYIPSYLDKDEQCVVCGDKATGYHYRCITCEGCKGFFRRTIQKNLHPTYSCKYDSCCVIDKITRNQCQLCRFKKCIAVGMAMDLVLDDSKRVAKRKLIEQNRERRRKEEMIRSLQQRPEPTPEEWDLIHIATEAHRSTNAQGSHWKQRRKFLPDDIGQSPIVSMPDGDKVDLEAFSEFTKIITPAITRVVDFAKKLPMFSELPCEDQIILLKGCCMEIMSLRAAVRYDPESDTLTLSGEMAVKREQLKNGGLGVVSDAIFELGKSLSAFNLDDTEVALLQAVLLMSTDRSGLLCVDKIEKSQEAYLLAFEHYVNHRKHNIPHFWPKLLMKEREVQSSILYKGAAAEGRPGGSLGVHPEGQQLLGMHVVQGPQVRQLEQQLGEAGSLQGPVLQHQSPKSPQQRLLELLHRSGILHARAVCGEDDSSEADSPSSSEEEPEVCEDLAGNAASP

As for `c1ccncc1`, the compound was called inactive in assay [1], in assay [2], in assay [3], in assay [4], in [5] and in assay [6]. For the same compound, the result in assay [7] was inactive.

Turning to `C=C[C@]1(C)C[C@@H](OC(=O)CSCCN(CC)CC)[C@]2(C)[C@H](C)CC[C@]3(CCC(=O)[C@H]32)[C@@H](C)[C@@H]1O`, the compound was called inactive in [1], in assay [2], in assay [3], in [4] and in assay [6].

As for `C[C@]12C=CC(=O)N[C@@H]1CC[C@@H]1[C@@H]2CC[C@]2(C)[C@@H](C(=O)Nc3cc(C(F)(F)F)ccc3C(F)(F)F)CC[C@@H]12`, the outcome in [1], in [2], in assay [4], in [5] and in assay [7] was inactive. In addition, the AC50 in assay [3] was 7.37 µM (active).

As for `CC(C)CCCCCCN`, the call in [1], in [2], in assay [3], in assay [4] and in assay [6] was inactive.

As to `O=C(O)c1ccc2cc(O)ccc2c1`, the compound was called inactive in assay [1], in assay [2], in [3], in [4], in assay [5] and in assay [7].

Regarding `c1ccc(CNCCNCc2ccccc2)cc1`, the result in [1], in assay [2], in assay [3], in assay [4], in [5] and in assay [6] was inactive. The outcome in assay [7] was inactive.

On to `CCCCCCCCCCCCCCCBr`, for which the call in [1], in [2], in assay [3], in assay [4] and in assay [6] was inactive.

Consider `CCCCCCCCCOC(=O)c1ccccc1C(=O)OCCCCCCCCC`, for which the result in [1], in assay [2], in assay [3], in [4], in [5] and in [7] was inactive.

Consider `O=C1c2ccccc2C(=O)N1CCl`, for which the outcome in [1], in [2], in [3], in assay [4], in assay [5] and in assay [6] was inactive. Also, the outcome in [7] was inactive.

For `Cc1c(Nc2ncccc2C(=O)O)cccc1C(F)(F)F`, the compound was classed as inactive in assay [1], in assay [2], in [3], in assay [4], in assay [5] and in assay [6]. Moreover, the outcome (in assay [7]; in assay [8]; in the assay with THRA (gene 7067); with THRB (gene 7068); in assay [9]; in [10]) was inactive.

On to `CN1CCC(OC(=O)C(Oc2ccc(Cl)cc2)Oc2ccc(Cl)cc2)CC1`, for which the outcome in assay [1], in assay [2], in assay [3], in assay [4], in [5] and in [7] was inactive.

For the compound `CCCc1cc(C(N)=S)ccn1`, the outcome in [1], in assay [2], in assay [3], in [4] and in [6] was inactive.

`Cc1[nH]cnc1CN1CCc2c(c3ccccc3n2C)C1=O`: the compound was called inactive in [1], in assay [2], in [3], in assay [5], in [6] and in assay [7].

Regarding `CCC(=O)C=CC1C(C)=CCCC1(C)C` (centres undefined), the result in [1], in assay [2], in assay [3], in assay [5] and in assay [6] was inactive.

`CC(C)=CCC/C(C)=C/CC/C(C)=C/CC/C=C(\C)CC/C=C(\C)CCC=C(C)C`: the call in assay [1], in assay [2], in [3], in assay [4], in assay [6] and in [7] was inactive.

By AC50 is commonly meant the midpoint of the concentration-response curve, whichever way the signal moves.

The values above are taken from PubChem BioAssay (EPA / NIEHS).
